# Assay outcomes as filed in PubChem BioAssay.
# Hits are enriched below; roughly 2.1% of the tested compounds scored in any of these assays.
# SMARCA2 activ – increases SMARCA2 function in MMTV reporter cells. MG213 cells, MMTV-luciferase reporter, dexamethasone, overnight. activation, % at 9.1 µM. 370,000 tested, 1% active. AID 652017; in the data active means activation above about 7.8%;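 further: 0% = vehicle wells and 100% = reference activator wells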
# MsrA inhibitor – bovine MsrA inhibition. purified bovine MsrA, absorbance read-out. inhibition, % at 15.5 µM. 360,000 tested, 0.75% active;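 further: 0% = vehicle wells with enzyme and 100% = reference inhibitor wells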
# bovine MsrA act – activates bovine MsrA enzyme; purified bovine MsrA, absorbance read-out; activation, % at 10.6 µM; 360,000 tested, 0.3% active; AID 602163; in the data active means activation above about 7.5%;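 further: 0% = vehicle and 100% = reference activator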
# ABCB6 inh MLPCN – inhibitors of human ABC transporter ABCB6 | fluorescence ratio to DMSO, % at 10 µM | 360,000 tested, 0.19% active | K562-ABCB6 porphyrin accumulation, flow cytometry, 1 h; stronger effect = lower value;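 active means fluorescence ratio to DMSO below 75%, the collection mean minus 3 SD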;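 further: signal is porphyrin accumulated inside mitochondria; 100% equals median channel fluorescence of DMSO control wells; lower ratio means ABCB6 inhibition with less porphyrin fluorescence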
# Target sequence (Q9NP58 whole entry, looked up): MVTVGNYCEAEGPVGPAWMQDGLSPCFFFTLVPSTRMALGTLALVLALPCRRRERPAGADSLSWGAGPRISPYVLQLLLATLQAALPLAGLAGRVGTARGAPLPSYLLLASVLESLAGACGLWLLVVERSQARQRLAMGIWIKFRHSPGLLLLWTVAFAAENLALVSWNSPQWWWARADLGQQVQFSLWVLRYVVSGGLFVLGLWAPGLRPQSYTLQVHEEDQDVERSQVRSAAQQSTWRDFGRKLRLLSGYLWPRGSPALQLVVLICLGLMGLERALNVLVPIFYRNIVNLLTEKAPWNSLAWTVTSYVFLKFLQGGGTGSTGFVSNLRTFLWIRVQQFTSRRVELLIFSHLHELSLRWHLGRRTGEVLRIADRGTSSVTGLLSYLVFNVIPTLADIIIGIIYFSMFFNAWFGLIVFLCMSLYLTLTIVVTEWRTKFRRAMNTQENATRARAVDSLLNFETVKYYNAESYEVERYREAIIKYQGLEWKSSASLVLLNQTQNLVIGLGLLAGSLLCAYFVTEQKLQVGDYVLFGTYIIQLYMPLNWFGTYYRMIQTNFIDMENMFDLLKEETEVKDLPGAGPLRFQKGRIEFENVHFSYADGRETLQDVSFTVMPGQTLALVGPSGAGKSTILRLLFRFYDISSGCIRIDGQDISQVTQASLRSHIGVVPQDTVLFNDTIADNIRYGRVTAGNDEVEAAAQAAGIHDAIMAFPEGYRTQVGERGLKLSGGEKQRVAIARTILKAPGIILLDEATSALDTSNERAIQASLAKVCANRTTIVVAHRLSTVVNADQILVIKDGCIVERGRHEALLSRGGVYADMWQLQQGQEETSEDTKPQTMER
# MsrA activ conf – confirmation of bovine methionine sulfoxide reductase A activators; shares compounds with bovine MsrA act; purified bovine MsrA, absorbance read-out; activation, % at 10.6 µM; 1,000 tested, 12% active; in the data active means activation above about 4%;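 further: enzyme coupled to thioredoxin and thioredoxin reductase with NADPH; 0% = vehicle wells and 100% = reference activator wells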
# MsrA conf – confirmation of bovine MsrA inhibitors; AID 651822; 2,300 tested, 41% active; purified bovine MsrA, absorbance read-out; inhibition, % at 15.5 µM; shares compounds with MsrA inhibitor;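 further: coupled to thioredoxin reductase with NADPH and selenocystamine and DMSO as substrate; 0% = vehicle only and 100% = full effect of reference inhibitor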
# SMARCA2 act conf – SMARCA2 activation, confirmation screen | MG213 cells, MMTV-luciferase with dexamethasone, luminescence, overnight; MG213 cells expressing E1A, Rb sequestered; DMSO wells 0%, reference activator 100% | shares compounds with SMARCA2 activ | activation, % at 9.1 µM | 3,500 tested, 30% active;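 active means activation above its plate's cutoff, the mean activation of tested wells plus 3 SD, cut at about 7.9% in these data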
# GAL4-VP16 Luc – GAL4-VP16 reporter activation counter-screen | HEK293 GAL4-VP16 pG5luc reporter, luciferase luminescence; scaled: DMSO wells 0%, SAHA wells 100% | activation, % at 9.1 µM | 3,500 tested, 41% active | shares compounds with SMARCA2 activ;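 active means activation above the solvent-only control well mean plus 3 SD, averaged across control plates, cut at about 5.2% in these data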
# * hit, by the source's call; x = no result given. Unless noted, no stated cut-off is given here; in the data, active means inhibition above about 4.5%; inactive means the rest.
SMILES,SMARCA2 activ,MsrA inhibitor,bovine MsrA act,ABCB6 inh MLPCN,MsrA conf,others
CCN(CC)c1ccc(/C=N/NC(=O)c2ccc3c(c2)OCCO3)cc1,3,3,-1,97,x,
O=C(O)c1cc(-c2ccc(/C=N/N3C(=O)C4C5C=CC(C6CC56)C4C3=O)o2)ccc1Cl (centres undefined),-4,5.4*,-4,94,7.8*,
C/C=C/C=N\NC(=O)c1ccncc1,8.2*,-1,15*,105,x,MsrA activ conf=1;SMARCA2 act conf=3;GAL4-VP16 Luc=-1
O=C1c2ccccc2C(=O)c2c1oc(C(F)(F)F)c2C(=O)c1ccccc1,1,51*,2,120,58*,
CC(=O)c1cccc(Oc2cc(NN3CCCCC3)c([N+](=O)[O-])cc2[N+](=O)[O-])c1,-2,18*,-4,91,12*,
C/C(=N/NC(=O)c1ccoc1C)c1cccc(NC(=O)C(F)(F)F)c1,7,0,x,98,x,
CCOC(=O)C1=C(O)/C(=C/c2ccc(OCC(=O)O)c(OCC)c2)SC1=Nc1ccc(OC)cc1,-3,4.7*,-2,99,3,
COC(=O)CSc1nc2sc3c(c2c(=O)n1-c1ccccc1)CCN(C)C3,1,4.7*,-11,89,2,
N#Cc1c(SCc2ccccc2)nc(N2CCOCC2)c2c1CCCC2,-2,14*,-3,95,10*,
COc1ccc(NC2CCCN(C(=O)CSc3ccccn3)C2)cc1OC (centres undefined),0,0,-2,90,x,
CCN1C(=O)/C(=C\c2nc3ccccc3c(=O)n2CC)c2ccccc21,2,4.7*,-10,96,1,
Nn1c(SCC(=O)Nc2cccc3ccccc23)nnc1-c1cc(-c2ccc(Cl)cc2)n[nH]1,-2,x,x,x,x,
CCN1CCCCC(NC(=O)c2ccccc2)C1=O (centres undefined),0,x,x,x,x,
O=c1c2ccccc2sn1-c1cccc(Cl)c1,13*,1,12*,96,x,MsrA activ conf=5.8*;SMARCA2 act conf=3;GAL4-VP16 Luc=1
CCCCSc1nc2sc3c(c2c(=O)n1-c1ccccc1)CCN(C)C3,-4,5.4*,-4,102,2,
CN(C)/C=C1/N=C(c2ccccc2)OC1=O,3,7.3*,-15,91,6.9*,
Cn1cccc1CC(=O)N/N=C/c1cccc2ccccc12,-2,2,-9,94,x,
O=C(Nc1ccc(C(=O)O)cc1)/C(=C\c1ccc2c(c1)OCO2)NC(=O)c1ccco1,-1,7.4*,-8,91,5.0*,
O=C(N/N=C/c1ccc([N+](=O)[O-])cc1)c1cnccn1,-3,2,x,x,x,
COCCCNC(=O)C[C@H]1C[C@@]2(C(=O)OC)C(=C[C@H](C(C)C)O[C@@H]2C2CC2)N(Cc2ccco2)C1=O,0,x,x,x,x,
CNC(=S)Nc1sc2c(c1C(=O)OC)CCC2,9.1*,2,8.4*,98,x,MsrA activ conf=2;SMARCA2 act conf=0;GAL4-VP16 Luc=0
C#CCN1C(=O)[C@@](O)(c2cccn2C)c2cc(F)ccc21,-3,x,x,x,x,
Cc1cc(=O)oc(C)c1C(=O)NCCC(C)C,-3,5.5*,-6,88,5.0*,
O=[N+]([O-])c1ccccc1S(=O)(=O)Nc1ccc(-c2ccc(N3CCCC3)nn2)cc1,3,5.0*,-3,103,2,
O=C1CC(C(=O)Nc2ccc(F)cc2)S/C(=N\N=C\c2ccco2)N1 (centres undefined),0,6.3*,-5,94,5.0*,
SMILES,SMARCA2 activ,MsrA inhibitor,bovine MsrA act,ABCB6 inh MLPCN,MsrA conf,others
C=CCN1[C@H](Cc2ccccc2)COc2cccc(N3CCCC3)c2S1(=O)=O,0,x,x,x,x,
N#CC(/C(=N/S(=O)(=O)c1cccs1)c1ccccc1)c1nc2ccccc2[nH]1 (centres undefined),-2,5.0*,-3,97,5.8*,
O=C(Nc1ccc2ccccc2c1)NC1CCCCN(Cc2ccc(Cl)cc2)C1=O (centres undefined),-5,x,x,x,x,
COc1ccc2[nH]c(C(=O)N/N=C/c3ccc(O)cc3O)cc2c1,-2,6.3*,-4,111,4,
CCSc1nnc(NC(=O)c2nc(S(=O)(=O)Cc3ccc(F)cc3)ncc2Cl)s1,-3,1,-3,85,x,
COc1cc(/C=N/NC(=O)c2ccc3c(c2)OCO3)ccc1O,1,6.3*,-4,92,4,
CC(=O)Nc1ccc2c(=O)n(-c3ccccc3)sc2c1,9.8*,4,7.7*,101,x,MsrA activ conf=4;SMARCA2 act conf=8;GAL4-VP16 Luc=2
C=C(C)c1sc(-c2ccccc2)nc1C,1,0,x,x,x,
CCN1CCN(C(=O)CS(=O)(=O)Cc2nc(-c3cccc(OC)c3)oc2C)CC1,-3,-1,-4,101,x,
Cc1ccc(CN2CCCCC(NC(=O)Nc3cccc([N+](=O)[O-])c3)C2=O)cc1 (centres undefined),-3,x,x,x,x,
CC(=O)c1sc(NC(=O)C=C(C)C)nc1C,0,5.3*,-8,100,3,
Cc1cnc(C(=O)OCc2ccc(C#N)cc2)cn1,-2,0,-2,101,x,
Cc1ccc(S(=O)(=O)CCC(=O)Nc2cc(C)on2)cc1,-4,1,-7,96,x,
Cc1ccc(/C=N/NC(=O)C2COc3ccccc3O2)s1 (centres undefined),2,4,-3,107,x,
Cn1c(/C=N/NC(=O)c2ccccc2Br)nc2ccccc21,0,5.3*,-2,107,3,
CC(C)C[C@H]1COc2cccc(F)c2S(=O)(=O)N1Cc1cn(CC2CCCCC2)nn1,-4,x,x,x,x,
CNC(=S)N1N=C(c2ccc(Br)cc2)CC1c1ccc(OC)cc1 (centres undefined),-3,5.7*,-5,90,3,
CC(C)NC(=O)OC[C@@H]1CSCCS(=O)(=O)N1,1,-1,x,x,x,
C[C@@H]1CCCCO[C@@H](CN(C)CC2CCCCC2)[C@@H](C)CN([C@H](C)CO)C(=O)c2cc(NC(=O)Nc3ccc4c(c3)OCO4)ccc2O1,-3,0,x,x,x,
Oc1ccc(/C=N/Nc2ncnc3nc[nH]c23)cc1,5,6.9*,-6,92,5.6*,
Cc1cccc(C(=O)O/N=C(\N)CS(=O)(=O)c2ccccc2)c1,1,1,-2,99,x,
COc1cc(/C=N/NC(=O)c2cc3ccccc3cc2O)ccc1OCCN1CCCCC1,1,0,-2,97,x,
COc1ccc(NC(=O)N2CCC(c3nc4ccc(Cl)cc4[nH]3)CC2)cc1OC,-3,x,x,x,x,
Cc1c(C(=O)N/N=C/c2cccnc2)sc(N)c1C#N,4,4.7*,-3,101,3,
Cc1cc(/C=C(/C#N)c2nc3ccccc3[nH]2)c(C)n1-c1ccccc1C(=O)O,1,2,-2,101,x,
